# The panel holds about 83,000 compounds, 20% with a hit somewhere; the sample as a whole holds those more often.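 Step 1: grow cells in 96-well plates. Step 2: add test compound at a single concentration. Step 3: incubate 48 h. Step 4: record percent growth.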 Values without a mark were called inactive. The source made the active and inactive calls. How the source made its calls: active means growth percent below 10; inactive means the rest.
# Tested on: SF-539 CNS
# Assay: NCI-60 one-dose screen, 48 h (100 = growth as untreated, 0 = no growth, -100 = all killed)
# Details: 10 µM unless noted
row,SMILES,growth
1,Cc1[nH]c(C(=O)Nc2ccc(C(=O)NCCN)cc2OC(C)C)c(Cl)c1Cl,-22.3% (active)
2,O=C(S)CNC(=O)c1ccccc1,93.4%
3,COc1cccc(OC)c1C(=O)N[C@@H]1C(=O)N2[C@@H]1SC(C)(C)[C@@H]2C(=O)O,108%
4,CCCCn1c(-c2ccc(C(=O)O/N=C(\N)c3ccc(OC)cc3)cc2)nc(-c2ccccc2)c1-c1ccccc1,-77.6% (active)
5,CCCCCCN(CCCCCC)c1ccc(/C=C2/SC(=O)NC2=O)c(C)c1,117%
6,COc1cc(C(=O)N2N=C(c3ccc(S(C)(=O)=O)cc3)CC2c2ccco2)cc(OC)c1OC (centres undefined),79.1%
7,COc1ccc(-c2cc(-c3ccc(Cl)cc3)c(C#N)c(=O)n2CCCCCC(=O)Nc2ccccc2N)cc1,60%
8,COc1cccc(-c2nn(-c3ccccc3)cc2-c2ccnc(N3CCOCC3)c2)c1,97.9%
9,COc1cc(CNS(=O)(=O)c2ccc(C)cc2)ccc1OCc1cn(-c2ccccc2)nn1,94.6%
10,O=C(CCOCCNC(=O)COc1ccc2c(c1)OCC(c1ccc(F)cc1)C2=O)NCCCC(O)(P(=O)(O)O)P(=O)(O)O (centres undefined),101%
11,COc1ccc(C(=O)n2nc(-c3ccccc3)nc2N)cc1OC,91%
12,Cc1cc(C)c(-c2c(N)cc(Br)cc2Br)c(N)c1,46.9%
13,[O-][n+]1c2ccccc2[n+]([O-])c2c3ccccc3[nH]c21,91.4%
14,Cc1c(C(=O)/C=C/Nc2c(Cl)cc(S(N)(=O)=O)cc2Cl)sc2nc3ccccc3n12,96.6%
